Results taken from PubChem BioAssay.
Activity calls are given as the source filed them. Unless noted, no rule for the calls is given here.

Legend:
[1] = compound effects on lung adenocarcinoma cell viability – A549, calcein-AM fluorescence, 48 h, basal, profiling panel (AID 1162); conditions: higher = more signal; also: test concentration not given here
[2] = compound effects on differentiated 3T3-L1 adipocyte viability – cell-based, 3T3-L1 adipocytes, calcein-AM fluorescence, 48 h, basal, profiling panel (AID 1163); conditions: 3T3-L1 adipocytes viability, higher = more signal; also: test concentration not given here
[3] = compound effects on hepatocellular carcinoma cell viability – HepG2, calcein-AM fluorescence, 48 h, basal, profiling panel (AID 1164); conditions: higher = more signal; also: test concentration not given here
[4] = compound effects on multiple myeloma cell viability – MM1S, calcein-AM fluorescence, 48 h, basal, profiling panel (AID 1165); conditions: higher = more signal; also: test concentration not given here
[5] = calcein-AM signal in unstimulated myeloma cells – cell-based, calcein-AM fluorescence, 48 h, PK04 Diversity Set, profiling panel (AID 1166); conditions: RPMI8226 myeloma viability, higher = more signal;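 also: cells grown under basal conditions without added stimulus; test concentration not given here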
[6] = JC-1 mitochondrial signal, unstimulated HepG2 cells – cell-based, JC-1 fluorescence, 24 h, 100 nL compound, profiling panel (AID 1167); conditions: HepG2 mitochondrial potential, higher = more signal; also: test concentration not given here
[7] = JC-1 mitochondrial signal, unstimulated adipocytes – cell-based, JC-1 fluorescence, 3T3-L1 adipocytes, 24 h, 100 nL compound, profiling panel (AID 1168); conditions: JC-1 mitochondrial fluorescence, higher = more signal, called active from +8 up or from −8 down; also: test concentration not given here
[8] = JC-1 mitochondrial signal, unstimulated myeloma cells – cell-based, JC-1 fluorescence, RPMI8226, 24 h, 100 nL compound, profiling panel (AID 1169); conditions: JC-1 mitochondrial potential fluorescence, higher = more signal; also: test concentration not given here
[9] = JC-1 mitochondrial signal, unstimulated MM1S myeloma – cell-based, JC-1 fluorescence, 24 h, 100 nL compound, profiling panel (AID 1170); conditions: MM1S mitochondrial potential, higher = more signal; also: test concentration not given here
[10] = resazurin metabolic signal in A549 cells – cell-based, resazurin fluorescence, 24 h, PK04 Diversity Set, profiling panel (AID 1171); conditions: A549 viability, higher = more signal, called active from +8 up or from −8 down; also: test concentration not given here
[11] = resazurin metabolic signal in HepG2 cells – cell-based, resazurin fluorescence, 24 h, PK04 Diversity Set, profiling panel (AID 1172); conditions: HepG2 viability, higher = more signal; also: test concentration not given here
[12] = budding yeast growth changes without added modifier – OD600, strain BY4716, 24 h, basal condition, primary screen (AID 1173); conditions: S. cerevisiae BY4716 growth, OD600, 24 h; higher = more signal, called active from +8 up or from −8 down
[13] = viability profiling in MM1S myeloma cells – cell-based, resazurin fluorescence, basal, 24 h, PK04 Diversity Set, profiling panel (AID 1174); conditions: higher = more signal, called active from +8 up or from −8 down; also: test concentration not given here
[14] = biological target: Dihydroorotate dehydrogenase (quinone), mitochondrial (Plasmodium falciparum (isolate 3D7)) (UniProt Q08210); test: inhibition of P. falciparum DHODH – biochemical, C-terminal His tag, absorbance 600 nm, primary screen (AID 1175); conditions: PfDHODH enzyme, DCIP absorbance 600 nm; higher = more signal, called active from +8 up or from −8 down;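 also: recombinant parasite enzyme with a five histidine tag at its C terminus; test concentration not given here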
Sequence of Dihydroorotate dehydrogenase (quinone), mitochondrial (Plasmodium falciparum (isolate 3D7)) (Q08210 whole entry, looked up): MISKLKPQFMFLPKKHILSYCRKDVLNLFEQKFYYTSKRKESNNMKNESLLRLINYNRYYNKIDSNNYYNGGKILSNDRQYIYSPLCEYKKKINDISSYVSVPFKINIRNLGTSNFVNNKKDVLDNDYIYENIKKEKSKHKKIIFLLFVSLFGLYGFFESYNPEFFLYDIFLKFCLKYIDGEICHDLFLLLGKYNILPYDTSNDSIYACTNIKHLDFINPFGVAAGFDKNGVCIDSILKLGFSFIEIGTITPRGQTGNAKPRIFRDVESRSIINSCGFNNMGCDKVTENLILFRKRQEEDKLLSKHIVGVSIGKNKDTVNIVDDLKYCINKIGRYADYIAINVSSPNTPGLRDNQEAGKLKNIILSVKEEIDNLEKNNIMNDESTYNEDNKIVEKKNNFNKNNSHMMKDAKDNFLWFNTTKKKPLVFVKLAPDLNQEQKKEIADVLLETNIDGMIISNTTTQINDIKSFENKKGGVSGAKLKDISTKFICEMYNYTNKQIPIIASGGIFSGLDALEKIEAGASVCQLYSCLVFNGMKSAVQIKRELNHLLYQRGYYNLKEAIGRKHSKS

[15] = inhibition of PAO1 biofilm formation – strain PAO1, LB-PBS medium, absorbance 600 nm, primary screen (AID 1176); also: test concentration not given here; conditions: P. aeruginosa PAO1 growth/biofilm, A600, 12 h; higher = more signal
[16] = growth modulation of vineyard yeast isolate – strain RM11-1a, OD600, basal, 24 h, primary screen (AID 1177);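 also: cultures grown under basal conditions with no added stressor; test concentration not given here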; conditions: S. cerevisiae RM11-1a growth, OD600, 24 h; higher = more signal, called active from +8 up or from −8 down
[17] = growth of efflux-deficient E. coli DRC39 – strain DRC39, OD650, 24 h, E. coli filamentation inducers, primary screen (AID 1178);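 also: growth measured as culture turbidity by optical density at 650 nm; test concentration not given here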; conditions: E. coli DRC39 acrAB, higher = more signal, called active from +8 up or from −8 down
[18] = growth of efflux-deficient E. coli DRC39 – strain DRC39, OD650, 48 h, E. coli filamentation inducers, primary screen (AID 1179);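 also: screen aims at cell division blockers that make cells filament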; conditions: E. coli DRC39 delta-acrAB growth, higher = more signal, called active from +8 up or from −8 down
[19] = viability profiling in RPMI8226 myeloma cells – cell-based, resazurin fluorescence, basal, 24 h, PK04 Diversity Set, profiling panel (AID 1180); conditions: higher = more signal;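 also: RPMI8826 multiple myeloma cell line at 5000 cells per well; test concentration not given here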
[20] = biological target: E3 ubiquitin-protein ligase XIAP (Homo sapiens) (UniProt P98170); test: small molecules binding XIAP protein – biophysical, small-molecule microarray, fluorescence 635 nm, primary screen (AID 1181); conditions: higher = more signal;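 also: score merges 667 nm emission and signal to noise over triplicate slides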
Sequence of E3 ubiquitin-protein ligase XIAP (Homo sapiens) (P98170 whole entry, looked up): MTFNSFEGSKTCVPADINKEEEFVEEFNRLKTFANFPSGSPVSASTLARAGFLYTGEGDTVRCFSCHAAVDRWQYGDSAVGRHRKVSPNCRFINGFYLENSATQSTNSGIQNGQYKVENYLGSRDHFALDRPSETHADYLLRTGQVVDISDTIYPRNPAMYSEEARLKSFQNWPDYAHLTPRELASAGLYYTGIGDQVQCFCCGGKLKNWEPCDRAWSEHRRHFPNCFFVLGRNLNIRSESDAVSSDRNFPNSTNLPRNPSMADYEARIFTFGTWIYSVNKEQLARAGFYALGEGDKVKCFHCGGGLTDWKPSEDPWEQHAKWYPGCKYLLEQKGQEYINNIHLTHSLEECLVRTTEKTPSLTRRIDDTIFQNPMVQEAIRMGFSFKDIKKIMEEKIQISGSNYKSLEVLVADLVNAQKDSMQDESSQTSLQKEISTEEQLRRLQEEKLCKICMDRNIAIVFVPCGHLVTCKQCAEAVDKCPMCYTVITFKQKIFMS

SMILES	z-score [1]	z-score [2]	z-score [3]	z-score [4]	z-score [5]	z-score [6]	z-score [7]	z-score [8]	z-score [9]	z-score [10]	z-score [11]	z-score [12]	z-score [13]	composite z-score [14]	z-score [15]	z-score [16]	z-score [17]	z-score [18]	z-score [19]	composite z-score [20]
CCOC(=O)C[C@H]1[C@H](OC(=O)c2ccc(-c3ccccc3)cc2)[C@@H](NC(=O)c2ccc(-c3ccccc3)cc2)c2cc(OCCCO)ccc2N1C(=O)Cc1ccc(OC)cc1	-0.457	0.485	-0.0494	-0.781	0.0196	1.15	0.458 (inactive)	-0.00497	0.413	0.0992 (inactive)	-0.0995	0.353 (inactive)	-0.26 (inactive)	-0.432 (inactive)	0.432 (inactive)	0.0873 (inactive)	0.39 (inactive)	0.372 (inactive)	-0.361	-0.123
O=C1OCCC=C[C@H]2OC34C=CCN(Cc5ccccc5)C(=O)[C@H]3N(CCCCCCO)C(=O)[C@@H]4C12 (stereo not given in full)	0.612	-0.0143	0.457	1.68	0.581	0.445	0.903 (inactive)	-0.0486	-0.248	1.33 (inactive)	1.83	0.0187 (inactive)	0.654 (inactive)	0.261 (inactive)	-0.208 (inactive)	0.589 (inactive)	0.759 (inactive)	0.653 (inactive)	0.183	-0.0918
CC(C)(C)N1CC=CC23O[C@@H]4/C=C\CCCOC(=O)C4[C@H]2C(=O)N(CCO)[C@@H]3C1=O (stereo not given in full)	-0.612	1.15	-0.664	0.889	-0.689	-0.388	-0.79 (inactive)	-0.0669	1.11	-0.876 (inactive)	-0.636	0.0998 (inactive)	-0.0023 (inactive)	-0.252 (inactive)	0.18 (inactive)	0.338 (inactive)	-0.599 (inactive)	-0.814 (inactive)	-0.053	-0.142
COC(=O)[C@@]1(Cc2ccc(OC)cc2)[C@H]2c3cc(C(=O)N(C)C)n(Cc4c(OC)[nH]cc(C)c4=O)c3C[C@H]2CN1C(=O)c1ccccc1	0.249	-0.0161	1.17	0.685	1.13	1.95	0.274 (inactive)	-0.213	-1.65	-1.52 (inactive)	-0.672	0.87 (inactive)	-2.62 (inactive)	-0.967 (inactive)	0.7 (inactive)	-0.838 (inactive)	0.0795 (inactive)	0.574 (inactive)	-1.93	0.295
CCOC(=O)C[C@H]1[C@H](OC(=O)c2ccccc2-c2ccccc2)[C@@H](NC(=O)c2ccc3ccccc3c2)c2cc(OCCCO)ccc2N1C(=O)c1ccc2ccccc2n1	0.135	0.487	-0.0645	-0.957	-0.442	0.732	2.16 (inactive)	-0.337	-0.615	0.735 (inactive)	1.33	0.682 (inactive)	0.288 (inactive)	0.428 (inactive)	-0.271 (inactive)	0.876 (inactive)	0.672 (inactive)	0.641 (inactive)	0.726	-0.144
CCCNC(=O)[C@@H]1c2ccccc2C(=O)N(Cc2ccccc2)[C@H]1c1ccc(CO)cc1	0.756	1.38	0.817	-0.183	0.502	2.12	-1.28 (inactive)	-0.681	-0.549	0.528 (inactive)	-0.898	0.215 (inactive)	0.0254 (inactive)	0.939 (inactive)	1.27 (inactive)	0.797 (inactive)	-0.229 (inactive)	-0.969 (inactive)	0.477	-0.276
COc1ccc([Si](C)(C)[C@H]2[C@H](CC(=O)N(CCO)Cc3ccccc3)O[C@@]3(C(=O)N(Cc4cccc(N5CCC5=O)c4)c4ccccc43)[C@@H]2C)cc1	-1.42	1.48	-1.93	-1.6	-4.08	0.967	0.498 (inactive)	-0.873	-1.27	-1.97 (inactive)	-0.412	-0.0113 (inactive)	-2.76 (inactive)	-1.19 (inactive)	0.295 (inactive)	1.17 (inactive)	0.405 (inactive)	0.169 (inactive)	-3.11	0.0259
COc1ccc(CCNC(=O)[C@@]2(Sc3ccc(C)cc3)CC(=O)N(Cc3ccccc3Cl)[C@@H]2c2ccc(CO)cc2I)cc1	0.507	-1.07	0.334	-1.41	-1.54	0.167	-0.0114 (inactive)	-0.474	-1.96	-0.478 (inactive)	0.254	-4.37 (inactive)	-2.75 (inactive)	-0.725 (inactive)	0.379 (inactive)	-1.37 (inactive)	0.853 (inactive)	1.36 (inactive)	-1.71	0.0512
O=C1C2C=CC(C(O)c3ccc(F)cc3)N(Nc3ccccc3)C2C(=O)N1c1ccccc1 (stereo not given)	0.257	-1.66	-0.114	0.561	-0.149	-1.58	-0.0708 (inactive)	-0.0118	-1.01	-0.111 (inactive)	-1.24	-3.05 (inactive)	-1.33 (inactive)	0.485 (inactive)	0.888 (inactive)	0.723 (inactive)	-0.811 (inactive)	0.128 (inactive)	-0.535	-0.229
O=c1cccc(CCc2ccccc2)o1	-0.0082	-0.519	0.926	-0.441	-0.709	-0.903	-0.352 (inactive)	-0.976	0.226	-0.574 (inactive)	-0.523	-3.45 (inactive)	-0.0074 (inactive)	-1.19 (inactive)	-0.156 (inactive)	-0.259 (inactive)	-0.74 (inactive)	-0.608 (inactive)	-0.753	0.273
C=CCC(OC(C)=O)[C@@H]1[C@@H](N(Cc2ccc(-c3cccc(C(F)(F)F)c3)o2)C(=O)c2ccc(C)cc2)c2cc(OCCCO)ccc2N1C(=O)c1ccc(-c2ccccc2)cc1 (stereo not given in full)	1.18	0.345	1.65	1.02	0.657	3.89	-1.29 (inactive)	0.866	0.112	-0.0211 (inactive)	0.0024	-0.15 (inactive)	-0.936 (inactive)	-0.23 (inactive)	0.477 (inactive)	0.677 (inactive)	-0.456 (inactive)	0.0289 (inactive)	0.525	-0.127
N#Cc1ccc(NN2C(C(O)C3CCCCC3)C=CC3C(=O)N(c4ccccc4)C(=O)C32)cc1 (stereo not given)	-0.669	-0.515	0.595	-0.185	-0.32	-2.19	-2.17 (inactive)	0.234	0.318	-0.609 (inactive)	-0.779	-0.394 (inactive)	-0.668 (inactive)	-0.177 (inactive)	1.14 (inactive)	-0.28 (inactive)	-0.427 (inactive)	-0.673 (inactive)	-0.848	0.262
O=C1c2ccccc2[C@@]2(Cc3ccccc3N(Cc3ccccc3)C2=O)[C@H](c2ccc(CO)cc2)N1C1CCCCC1	-0.774	-0.752	-0.466	-0.144	-0.977	-0.689	0.604 (inactive)	-0.582	-1.32	-0.022 (inactive)	0.281	1.61 (inactive)	-0.242 (inactive)	-11.6 (active)	0.407 (inactive)	1.57 (inactive)	0.281 (inactive)	0.256 (inactive)	-0.0776	-0.239
CC(=O)NCCCC[C@@H]1NC(=O)[C@@H]2C[C@H](C(=O)NCCCCN(C)C)[C@H](c3ccc(O)cc3)N2C1=O	1.42	-0.582	0.374	0.213	0.93	0.709	1.05 (inactive)	-0.293	-0.504	0.854 (inactive)	0.801	-0.397 (inactive)	0.925 (inactive)	-0.0536 (inactive)	-0.201 (inactive)	0.037 (inactive)	1.23 (inactive)	1.51 (inactive)	1.15	-0.23
CCCNC(=O)[C@@]1(c2ccc([N+](=O)[O-])cc2)CC(=O)N(CC23CC4CC(CC(C4)C2)C3)[C@@H]1c1ccc(CO)cc1	-1.05	-0.35	-1.67	-3.54	-3.38	-0.99	-0.141 (inactive)	-0.769	-1.05	-2.9 (inactive)	-1.8	1.07 (inactive)	-3.32 (inactive)	-0.225 (inactive)	0.416 (inactive)	1.05 (inactive)	-0.421 (inactive)	-0.391 (inactive)	-3.71	0.182
CCCN1C(=O)[C@]2(COC(c3ccc(OCCCO)cc3)=N2)Cc2ccccc21	-0.78	0.585	0.302	-1.6	-0.688	-0.0681	-0.919 (inactive)	0.391	0.148	0.212 (inactive)	0.0036	-1.69 (inactive)	-0.543 (inactive)	-0.238 (inactive)	-0.152 (inactive)	0.235 (inactive)	-0.011 (inactive)	-0.0774 (inactive)	-0.454	-0.195
C[C@H]1NC(=O)[C@H](Cc2ccccc2)NC(=O)[C@@]23C(=O)N[C@@H](Cc4ccccc4)C2[C@H](C)[C@@]2(C)O[C@H]2C3/C=C/C/C=C\CNC1=O (stereo not given in full)	1.1	0.827	0.514	-0.0775	-1.27	0.542	0.342 (inactive)	0.0827	0.782	0.229 (inactive)	-0.23	0.0145 (inactive)	0.557 (inactive)	0.742 (inactive)	-0.246 (inactive)	1.16 (inactive)	1.32 (inactive)	0.64 (inactive)	1.07	-0.173
Cc1ccc([C@H]2[C@H](C(=O)O)[C@H](Sc3ccccc3)[C@@H](C(C)C)N2S(=O)(=O)c2ccc(C)cc2)cc1	-0.74	-0.594	-0.447	-0.0237	-0.802	-1.63	0.327 (inactive)	-0.199	-0.437	-0.064 (inactive)	-1.15	-0.138 (inactive)	-0.498 (inactive)	0.184 (inactive)	0.0362 (inactive)	-0.528 (inactive)	-1.44 (inactive)	-0.292 (inactive)	-1.39	0.603
